{
  "source": "PubChem BioAssay",
  "key": {"[1]": {"assay": "liver-stage malaria parasite growth inhibition, primary screen, cell-based, HepG2, luciferase luminescence, HepG2 viability (AID 624349; in the data active means parasite load remaining mostly below about 12%, no sharp cut-off; inactive means mostly above about 10%;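 further: 100% = mean of DMSO negative control wells on the same plate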)", "settings": "P. berghei liver stage in HepG2, luciferase luminescence, concentration not given here; parasite load remaining: stronger effect = lower value; viability: measured here: HepG2 viability without parasites"}, "[2]": {"assay": "sensitizers of A549 cells to miR-34 induction, primary screen, imaging, A549 dox-inducible miR-34, nuclei and caspase counts (AID 1347080)", "settings": "A549 miR-34 inducible, Hoechst nuclei count, 48 h"}, "[3]": {"assay": "survival rescue of mitochondrial mutant cells in low glucose, primary screen, MELAS cybrids, Rieske KO mouse fibroblasts, CellTiter-Glo (AID 1508586;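 active means mean z-score across replicates of 1.96 or higher in either the MELAS or the Rieske mutant cell line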;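 further: z relative to plate mean and SD of compound and empty wells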)"}, "[4]": {"target": "ATP-dependent translocase ABCB1 (Homo sapiens) (UniProt P08183)", "sequence (P08183 whole entry, looked up)": "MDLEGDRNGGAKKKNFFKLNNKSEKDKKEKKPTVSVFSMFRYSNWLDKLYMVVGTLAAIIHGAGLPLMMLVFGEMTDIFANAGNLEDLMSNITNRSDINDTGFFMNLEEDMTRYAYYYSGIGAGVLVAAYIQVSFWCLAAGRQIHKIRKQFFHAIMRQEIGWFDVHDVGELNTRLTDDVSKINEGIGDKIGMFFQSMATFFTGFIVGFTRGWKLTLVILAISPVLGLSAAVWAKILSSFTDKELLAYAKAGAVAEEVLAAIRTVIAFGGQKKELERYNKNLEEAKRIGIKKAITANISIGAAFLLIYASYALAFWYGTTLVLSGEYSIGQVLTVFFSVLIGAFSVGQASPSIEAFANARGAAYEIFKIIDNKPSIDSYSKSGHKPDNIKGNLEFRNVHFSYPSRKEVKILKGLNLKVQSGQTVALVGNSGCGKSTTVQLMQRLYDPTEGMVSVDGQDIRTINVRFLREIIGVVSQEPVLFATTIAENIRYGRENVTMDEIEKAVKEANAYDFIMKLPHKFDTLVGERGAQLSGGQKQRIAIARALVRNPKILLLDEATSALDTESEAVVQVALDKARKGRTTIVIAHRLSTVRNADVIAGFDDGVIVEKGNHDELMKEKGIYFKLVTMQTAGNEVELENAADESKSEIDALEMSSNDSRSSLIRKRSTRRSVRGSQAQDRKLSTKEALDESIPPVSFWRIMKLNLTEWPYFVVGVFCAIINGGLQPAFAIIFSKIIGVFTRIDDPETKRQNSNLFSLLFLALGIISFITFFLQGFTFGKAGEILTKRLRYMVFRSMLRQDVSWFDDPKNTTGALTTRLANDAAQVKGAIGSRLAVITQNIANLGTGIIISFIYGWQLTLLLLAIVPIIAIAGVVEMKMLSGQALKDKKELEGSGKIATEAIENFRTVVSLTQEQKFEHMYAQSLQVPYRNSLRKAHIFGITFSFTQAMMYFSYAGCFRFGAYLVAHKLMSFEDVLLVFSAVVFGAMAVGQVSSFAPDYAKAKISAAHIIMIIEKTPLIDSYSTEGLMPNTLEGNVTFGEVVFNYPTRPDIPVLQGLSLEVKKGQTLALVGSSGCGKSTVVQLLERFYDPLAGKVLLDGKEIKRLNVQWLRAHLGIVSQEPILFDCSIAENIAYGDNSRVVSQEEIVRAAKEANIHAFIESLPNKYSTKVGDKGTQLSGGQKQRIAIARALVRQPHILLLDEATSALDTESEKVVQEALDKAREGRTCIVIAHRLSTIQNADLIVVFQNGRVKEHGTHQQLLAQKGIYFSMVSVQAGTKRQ", "assay": "MDR1 (ABCB1) efflux transporter inhibition, cell-based (AID 377; in the data active means fluorescence slope change above about 50%)", "settings": "MDR1-expressing cells, fluorescent substrate accumulation slope; stronger effect = higher value; concentration not given here"}, "[5]": {"assay": "hESC survival regulators, cell-based (AID 493140; call rule not given here;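 further: cells exposed to compounds for four days before counting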)", "settings": "human embryonic stem cell survival screen; stronger effect = higher value"}, "[6]": {"target": "Mitogen-activated protein kinase 7 (Homo sapiens) (UniProt Q13164)", "sequence (Q13164 whole entry, looked up, the tested form may be a part)": "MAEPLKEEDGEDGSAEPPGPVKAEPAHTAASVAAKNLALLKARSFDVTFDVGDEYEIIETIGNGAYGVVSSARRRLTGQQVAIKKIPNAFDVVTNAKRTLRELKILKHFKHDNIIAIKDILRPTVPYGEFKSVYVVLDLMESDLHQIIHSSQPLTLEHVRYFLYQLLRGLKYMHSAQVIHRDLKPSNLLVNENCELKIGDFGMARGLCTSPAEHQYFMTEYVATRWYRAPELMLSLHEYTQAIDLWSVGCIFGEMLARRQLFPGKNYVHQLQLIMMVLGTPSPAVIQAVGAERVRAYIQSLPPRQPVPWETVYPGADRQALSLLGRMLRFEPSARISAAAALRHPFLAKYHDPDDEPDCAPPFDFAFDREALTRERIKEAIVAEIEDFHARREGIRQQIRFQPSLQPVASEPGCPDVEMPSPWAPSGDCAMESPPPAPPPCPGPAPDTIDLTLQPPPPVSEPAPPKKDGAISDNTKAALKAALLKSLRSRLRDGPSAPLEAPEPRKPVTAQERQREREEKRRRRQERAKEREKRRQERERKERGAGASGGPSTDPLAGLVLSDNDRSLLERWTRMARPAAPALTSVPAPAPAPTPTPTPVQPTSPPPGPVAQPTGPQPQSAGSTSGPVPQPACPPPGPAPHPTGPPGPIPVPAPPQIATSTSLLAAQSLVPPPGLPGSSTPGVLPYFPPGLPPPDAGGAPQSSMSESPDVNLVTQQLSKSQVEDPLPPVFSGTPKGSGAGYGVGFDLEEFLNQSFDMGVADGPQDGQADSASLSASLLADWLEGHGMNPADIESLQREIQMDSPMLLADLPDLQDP", "assay": "ERK5 transactivation activators in reporter cells, primary screen, cell-based, HTS (AID 1508626;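 active means luciferase signal above three times the same-plate solvent-only control wells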;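 further: luciferase driven by Gal4-ERK5 fusion binding five Gal4 sites before minimal TATA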)", "settings": "HeLa Gal4-ERK5 transactivation, 18 h, at 5 µM, stronger effect = higher value"}, "[7]": {"assay": "viability rescue of complex I mutant cybrids, primary screen, cell-based, galactose medium, ATP luminescence (AID 1645843;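 active means z-score of at least 1.8 in each of two replicates, scored against plate mean and spread of sample wells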;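 further: positive z means more ATP and so rescue of galactose-driven cybrid death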)", "settings": "complex I mutant cybrid cells, 72 h, stronger effect = higher value"}, "[8]": {"settings": "stronger effect = lower value, cell number ratio, induced over uninduced"}, "[9]": {"settings": "measured here: relative caspase fold change +Dox/-Dox"}, "[10]": {"settings": "measured here: total cells with miR-34 induction, stronger effect = lower value"}, "[11]": {"settings": "measured here: total cells without miR-34 induction"}, "[12]": {"settings": "MELAS cybrid survival, CellTiter-Glo 48 h, stronger effect = higher value"}, "[13]": {"settings": "Rieske KO mouse fibroblast survival, CellTiter-Glo 72 h"}},
  "note": "“And” between values parts separate entries of the source, which are not always exact repeats. Equal entries are not always repeated. Records with an inconclusive call do not appear. The source made the active and inactive calls.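 How the source made its calls, unless noted: active means compounds whose cell count with miR-34 switched on is under 0.7 times the count with it off; inactive means the rest.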",
  "data": [
    {"smiles": "CN1CC[C@@]2(C)c3cc(O)ccc3N(C)[C@H]12", "values": [
      {"measurement": "parasite load remaining", "setting": "[1]", "value": "82.4% (inactive)"},
      {"measurement": "viability", "setting": "[1]", "value": 73.5, "unit": "%"},
      {"measurement": "fold change", "setting": "[2]; [8]", "value": "0.908 (inactive)"},
      {"measurement": "fold change", "setting": "[2]; [9]", "value": 0.758},
      {"measurement": "cell count", "setting": "[2]; [10]", "value": 8570},
      {"measurement": "cell count", "setting": "[2]; [11]", "value": 9440},
      {"measurement": "z-score", "setting": "[3]; [12]", "value": "0.308 (inactive)"},
      {"measurement": "z-score", "setting": "[3]; [13]", "value": 1.44}
    ]},
    {"smiles": "C[C@]12CC[C@H]3[C@@H](CC[C@]4(O)C[C@@H](O)CC[C@]34C=O)[C@@]1(O)CC[C@@H]2C1=CC(=O)OC1", "values": [
      {"measurement": "fluorescence slope change", "setting": "[4]", "value": "11.2% (inactive)"},
      {"measurement": "survival", "setting": "[5]", "value": "1.42 (inactive)"},
      {"measurement": "parasite load remaining", "setting": "[1]", "value": "0.385% (inactive)"},
      {"measurement": "viability", "setting": "[1]", "value": 54, "unit": "%"},
      {"measurement": "fold change", "setting": "[2]; stronger effect = lower value", "value": "1.08 (inactive)"},
      {"measurement": "fold change", "setting": "[2]; [9]", "value": 0.794},
      {"measurement": "cell count", "setting": "[2]; [10]", "value": 773},
      {"measurement": "cell count", "setting": "[2]; [11]", "value": 713},
      {"measurement": "luciferase signal", "setting": "[6]", "value": "16 AU (inactive)"}
    ]},
    {"smiles": "O=C1OCCN1N=Cc1ccc([N+](=O)[O-])o1", "values": [
      {"measurement": "fluorescence slope change", "setting": "[4]", "value": "82.1% (active)"},
      {"measurement": "survival", "setting": "[5]", "value": "4.33 (inactive)"},
      {"measurement": "parasite load remaining", "setting": "[1]", "value": "34.2% (inactive)"},
      {"measurement": "viability", "setting": "[1]", "value": 103, "unit": "%"},
      {"measurement": "fold change", "setting": "[2]; [8]", "value": "0.869 (inactive)"},
      {"measurement": "fold change", "setting": "[2]; [9]", "value": 1.27},
      {"measurement": "cell count", "setting": "[2]; [10]", "value": 7950},
      {"measurement": "cell count", "setting": "[2]; [11]", "value": 9150},
      {"measurement": "z-score", "setting": "[3]; [12]", "value": "-1.23 (inactive)"},
      {"measurement": "z-score", "setting": "[3]; [13]", "value": -1.17}
    ]},
    {"smiles": "CCC1=C[C@@H]2CN3CCc4c([nH]c5ccccc45)[C@@](C(=O)OC)(C2)[C@@H]13", "values": [
      {"measurement": "parasite load remaining", "setting": "[1]", "value": "9.8% (inactive)"},
      {"measurement": "viability", "setting": "[1]", "value": 47.4, "unit": "%"},
      {"measurement": "fold change", "setting": "[2]; [8]", "value": "0.949 (inactive) and 0.823 (inactive)"},
      {"measurement": "fold change", "setting": "[2]; [9]", "value": "1.22 and 0.88"},
      {"measurement": "cell count", "setting": "[2]; [10]", "value": "8480 and 6230"},
      {"measurement": "cell count", "setting": "[2]; [11]", "value": "8930 and 7580"},
      {"measurement": "z-score", "setting": "[3]; [12]", "value": "-0.196 (inactive) and 0.501 (inactive)"},
      {"measurement": "z-score", "setting": "[3]; [13]", "value": "-0.315 and -0.157"}
    ]},
    {"smiles": "CCC1(C)CC(=O)NC(=O)C1", "values": [
      {"measurement": "survival", "setting": "[5]", "value": "3.92 (inactive)"},
      {"measurement": "parasite load remaining", "setting": "[1]", "value": "94.7% (inactive)"},
      {"measurement": "viability", "setting": "[1]", "value": 101, "unit": "%"},
      {"measurement": "fold change", "setting": "[2]; stronger effect = lower value", "value": "0.856 (inactive) and 0.868 (inactive)"},
      {"measurement": "fold change", "setting": "[2]; [9]", "value": "1.33 and 1.2"},
      {"measurement": "cell count", "setting": "[2]; [10]", "value": "8070 and 7990"},
      {"measurement": "cell count", "setting": "[2]; [11]", "value": "9420 and 9200"},
      {"measurement": "z-score", "setting": "[3]; [12]", "value": "-0.143 (inactive) and 0.0597 (inactive)"},
      {"measurement": "z-score", "setting": "[3]; [13]", "value": "-0.288 and -0.916"}
    ]},
    {"smiles": "C[C@]12CC[C@H](O)C[C@H]1CC[C@@H]1[C@@H]2C[C@@H](O)[C@]2(C)[C@@H](C3=CC(=O)OC3)CC[C@]12O", "values": [
      {"measurement": "survival", "setting": "[5]", "value": "8.33 (inactive)"},
      {"measurement": "parasite load remaining", "setting": "[1]", "value": "0.32% (inactive)"},
      {"measurement": "viability", "setting": "[1]", "value": 57, "unit": "%"},
      {"measurement": "fold change", "setting": "[2]; stronger effect = lower value", "value": "0.713 (inactive)"},
      {"measurement": "fold change", "setting": "[2]; [9]", "value": 1.4},
      {"measurement": "cell count", "setting": "[2]; [10]", "value": 550},
      {"measurement": "cell count", "setting": "[2]; [11]", "value": 772},
      {"measurement": "z-score", "setting": "[3]; [12]", "value": "2.02 (active)"},
      {"measurement": "z-score", "setting": "[3]; [13]", "value": -0.935}
    ]},
    {"smiles": "Clc1ccc(C(Cn2ccnc2)OCc2csc3c(Cl)cccc23)c(Cl)c1", "note": "(configuration not stated)", "values": [
      {"measurement": "survival", "setting": "[5]", "value": "10.7 (inactive)"},
      {"measurement": "parasite load remaining", "setting": "[1]", "value": "93.3% (inactive) and 30.9% (inactive)"},
      {"measurement": "viability", "setting": "[1]", "value": "80.2% and 95%"},
      {"measurement": "fold change", "setting": "[2]; stronger effect = lower value", "value": "0.952 (inactive) and 0.861 (inactive)"},
      {"measurement": "fold change", "setting": "[2]; [9]", "value": "0.728 and 1"},
      {"measurement": "cell count", "setting": "[2]; [10]", "value": "7030 and 8370"},
      {"measurement": "cell count", "setting": "[2]; [11]", "value": "7390 and 9720"},
      {"measurement": "z-score", "setting": "[3]; [12]", "value": "0.182 and 1.75 (inactive)"},
      {"measurement": "z-score", "setting": "[3]; [13]", "value": "2.82 and 1.72"}
    ]},
    {"smiles": "CCCCCC=CCC=CCC=CCC=CCCCC(=O)Nc1ccc(O)cc1", "values": [
      {"measurement": "fold change", "setting": "[2]; [8]", "value": "0.829 (inactive)"},
      {"measurement": "fold change", "setting": "[2]; [9]", "value": 1.13},
      {"measurement": "cell count", "setting": "[2]; [10]", "value": 7710},
      {"measurement": "cell count", "setting": "[2]; [11]", "value": 9290},
      {"measurement": "z-score", "setting": "[7]", "value": "-1.44 (inactive)"}
    ]}
  ]
}
